Source: PubChem BioAssay (Tox21)
Results filed as inconclusive are left out. Where a call stands in place of a potency, no number is given. Calls of active or inactive are those of the source. The call rests on the fitted dose curve.
Potency means the concentration at half of the fitted maximal effect.

What follows are compounds tested against Progesterone receptor (Homo sapiens) (UniProt P06401) (assay: qHTS assay to identify small molecule agonists of the progesterone receptor (PR) signaling pathway (AID 1346784; further: nearly all actives have a fitted effect of over 30% in size)). Details: PR-UAS-bla HEK293T, beta-lactamase FRET ratio, 16 h; series mostly up to 92.4 µM; activation: at the top concentration.
Sequence of Progesterone receptor (Homo sapiens) (P06401 whole entry, looked up): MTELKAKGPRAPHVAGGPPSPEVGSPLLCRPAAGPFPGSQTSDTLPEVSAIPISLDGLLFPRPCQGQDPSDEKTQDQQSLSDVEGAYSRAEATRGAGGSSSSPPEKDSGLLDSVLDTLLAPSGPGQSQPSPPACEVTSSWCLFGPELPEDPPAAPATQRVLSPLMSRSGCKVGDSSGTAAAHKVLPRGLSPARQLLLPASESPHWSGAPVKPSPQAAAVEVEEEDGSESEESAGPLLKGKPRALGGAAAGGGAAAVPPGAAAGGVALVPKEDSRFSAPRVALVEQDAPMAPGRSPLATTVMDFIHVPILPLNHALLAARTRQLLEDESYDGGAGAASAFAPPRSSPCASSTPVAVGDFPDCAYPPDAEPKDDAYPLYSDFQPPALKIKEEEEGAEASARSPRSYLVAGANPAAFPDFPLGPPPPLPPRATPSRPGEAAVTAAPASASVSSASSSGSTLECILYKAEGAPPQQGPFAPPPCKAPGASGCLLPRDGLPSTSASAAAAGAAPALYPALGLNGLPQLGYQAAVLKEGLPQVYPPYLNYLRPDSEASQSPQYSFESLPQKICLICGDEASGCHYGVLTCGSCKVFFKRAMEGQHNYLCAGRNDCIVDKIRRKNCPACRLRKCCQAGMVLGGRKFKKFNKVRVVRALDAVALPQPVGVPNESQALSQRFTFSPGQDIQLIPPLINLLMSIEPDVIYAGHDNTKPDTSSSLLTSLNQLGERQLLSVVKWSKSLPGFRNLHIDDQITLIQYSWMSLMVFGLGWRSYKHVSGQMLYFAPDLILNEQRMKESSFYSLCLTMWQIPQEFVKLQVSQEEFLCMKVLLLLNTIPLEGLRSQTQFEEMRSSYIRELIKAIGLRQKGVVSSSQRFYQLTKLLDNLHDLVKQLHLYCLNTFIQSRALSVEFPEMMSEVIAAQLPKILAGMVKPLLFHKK
From the text: U.S. Tox21 Program National Center for Advancing Translational Sciences [NCATS] NIH Chemical Genomics Center [NCGC] U.S. Environmental Protection Agency [EPA] National Institutes of Environmental Health Sciences [NIEHS] National Toxicology Program [NTP] U.S. Food and Drug Administration [FDA] […] Endocrine disrupting chemicals (EDCs) and their interactions with steroid hormone receptors like PR causes disruption of normal endocrine function. To identify the compounds that activate PR signaling, a PR-UAS-bla GripTite cell line i.e. PR-UAS-bla HEK 293T (Invitrogen, Carlsbad, CA, USA) containing a beta-lactamase reporter gene under the control of an Upstream Activator Sequence (UAS) was used to screen Tox21 10K compound library.
Tox21 Assay Protocol Summary: PR-UAS-bla HEK 293T cells were dispensed at 3,000 cells/5 uL of assay medium containing 2% charcoal stripped FBS per well into black wall/clear-bottom 1536-well plates using a Multidrop Combi (ThermoFisher Scientific, Waltham, MA) dispenser. After the assay plates were incubated at a 37C and 5% CO2 for 6hr, 23 nL of compounds dissolved in DMSO, positive controls or DMSO only was transferred to the assay plate by a Pintool station (Kalypsys, San Diego, CA). The plates were incubated at 37C and 5% CO2 for 16hr. Then 1 uL of LiveBLAzer B/G FRET substrate was added using a BioRAPTR FRD (Flying Reagent Dispenser, Aurora Discovery, San Diego, CA). After the plates were incubated at room temperature for 2 hours, fluorescence intensity was measured by an Envision plate reader (PerkinElmer, Shelton, CT).
In the case of CCCCOCCOCCO, the Potency was “inactive”.
With CCCCC(CC)COCC1CO1 (stereo not given) the Potency was “inactive”.
CN(C)CCN(Cc1cccs1)c1ccccn1 was tested, and the Potency was “inactive”.
In the case of CN(C)CCC=C1c2ccccc2CCc2ccccc21, the Potency was “inactive”.
In the case of O=C(OCc1ccccc1)c1ccccc1O, the Potency was “inactive”.
C=CC(C)(CCC=C(C)C)OC(C)=O (stereo not given) was tested, and the Potency was “inactive”.
With O=C(c1ccccc1)c1ccc(O)cc1O the Potency was “inactive”.
COc1ccc(C(=O)CC(=O)c2ccc(C(C)(C)C)cc2)cc1 was tested, and the Potency was “inactive”.
With O=C(Nc1ccc(Cl)cc1)Nc1ccc(Cl)c(Cl)c1 the Potency was “inactive”.
With Cc1cc2nc3c(=O)[nH]c(=O)nc-3n(C[C@H](O)[C@H](O)[C@H](O)CO)c2cc1C the Potency was “inactive”.
Cc1c(OCC(F)(F)F)ccnc1CS(=O)c1nc2ccccc2[nH]1 (stereo not given) was tested, and the Potency was “inactive”.
Cc1cccc(C(=O)O)c1 was tested, and the Potency was “inactive”.
For COc1c(Cl)c(Cl)c(Cl)c(Cl)c1Cl, the Potency was “inactive”.
With CCCCC/C=C/C=C/C=O the Potency was “inactive”.
With CCCCC(CC)COC(=O)c1ccc(N(C)C)cc1 (stereo not given) the Potency was “inactive”.
For Nc1ccc(Cl)cc1Cl, the Potency was “inactive”.
Cc1cccc(N(C)C(=S)Oc2ccc3ccccc3c2)c1 was tested, and the Potency was “inactive”.
COc1ccccc1/C=C/C=O was tested, and the Potency was “inactive”.
For Oc1ccc(O)cc1, the Potency was “inactive”.
With O=C=Nc1ccc(Cc2ccc(N=C=O)cc2)cc1 the Potency was “inactive”.
CC(C)=CCC/C(C)=C\CO was tested, and the Potency was “inactive”.
CCCCC(CC)COP(=O)(OCC(CC)CCCC)OCC(CC)CCCC (stereo not given) was tested, and the Potency was “inactive”.
In the case of CCCCCCCCCC(=O)OC, the Potency was “inactive”.
Cc1c(C(N)=O)cc([N+](=O)[O-])cc1[N+](=O)[O-] was tested, and the Potency was “inactive”.
With CCOCCOCCO the Potency was “inactive”.
For O=C(COc1ccc(Cl)cc1)N1CCN(Cc2ccc3c(c2)OCO3)CC1, the Potency was “inactive”.
With O=C(c1ccccc1)c1ccccc1O the Potency was “inactive”.
C=C(C)C1CC=C(C)CC1 (stereo not given) was tested, and the Potency was “inactive”.
In the case of C[C@]12CC[C@H]3[C@@H](CCC4=CC(=O)CC[C@@]43C)[C@@H]1CC[C@@H]2C(=O)CO, the Potency was 0.237 µM (active).
With CNCCCC12CCC(c3ccccc31)c1ccccc12 the “activation” value was -6.84% [at 42.5 µM] (inactive).
For CC(C)(C)NC(=O)[C@H]1CC[C@H]2[C@@H]3CC[C@H]4NC(=O)C=C[C@]4(C)[C@H]3CC[C@]12C, the Potency was “inactive”.
In the case of CC(CCC(=O)O)(c1ccc(O)cc1)c1ccc(O)cc1, the Potency was “inactive”.
For O=[N+]([O-])c1ccc2c(c1)Cc1ccccc1-2, the Potency was “inactive”.
In the case of O=C(Nc1ccc([N+](=O)[O-])cc1Cl)c1cc(Cl)ccc1O, the activation was 2.96% [at 19 µM] (inactive).
For c1ccc2c(c1)Oc1ccccc1S2, the Potency was “inactive”.
In the case of COC(=O)c1ccccc1, the Potency was “inactive”.
With O=c1oc(=O)c2cc3c(=O)oc(=O)c3cc12 the Potency was “inactive”.
For C=C(C)C(=O)OCCOC(=O)C(=C)C, the Potency was “inactive”.
For CCOC(=O)C(C#N)=C(c1ccccc1)c1ccccc1, the Potency was “inactive”.
With CCCCOCCOCCOCCO the Potency was “inactive”.
